JMJD2A Tudor inh: blocks the human JMJD2A Tudor domain. AlphaScreen JMJD2A-Tudor / H3K4me3 peptide binding. Potency, µM (titrated, usually from 114 µM), without a hit: top-dose activity change, negative = inhibition, most hits filed as inhibitors. 390,000 compounds, 4.4% hits. AID 504339; also: % is scaled to controls: 0 for no effect and ±100 for the full control effect; nearly all actives have a fitted effect of over 50% in size
Sfp PPTase inh: Sfp phosphopantetheinyl transferase inhibition; Biochemical Sfp PPTase activity, qHTS; 310,000 compounds, 3.5% hits; AID 1490; Q9F4F7; Potency, µM, inactives show largest response in the series, negative = inhibition, usual class: inhibitors;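 also: the enzyme is Sfp with the accession as filed and its product quenches rhodamine fluorescence; 0% = enzyme reaction without inhibitor and -100% = no enzyme wells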
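With Hepes-Na pH 7.6 buffer containing 10 mM MgCl2, Sfp (15 nM) modified BHQ-2-YbbR (12.5 uM) using rhodamine-CoA (5 uM). Two reads 30 minutes apart at 525/598 nm yielded each well's rate.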
BAZ2B inh: blocks human BAZ2B; Q9UIF8; AlphaScreen BAZ2B-H3K14Ac peptide displacement; Potency, µM (series often up to 114 µM), inactives show top-dose activity change, negative = inhibition, most hits filed as inhibitors; 360,000 compounds, 4.4% hits; AID 504333; also: % is scaled to controls: 0 for no effect and ±100 for the full control effect; nearly all actives have a fitted effect of over 60% in size
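AlphaScreen displacement: compounds (up to 110uM) incubated 30 min at room temperature with a preformed 50 nM BAZ2B/50 nM biotinylated H3K14Ac peptide complex in PBS pH 7.4 with Tween-20. Donor and acceptor beads at 10 ug/mL final added, 20 min light-protected before reading.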
HP1b binding inh: blocks HP1-beta chromodomain binding to methylated histone tails; Potency, µM (series often up to 114 µM), without a hit: top-dose activity change, negative = inhibition, hits mostly inhibitors; P83916; 390,000 compounds, 0.56% hits; AlphaScreen HP1-beta / biotin-H3K9me3 peptide binding; AID 540317; also: nearly all actives have a fitted effect of over 70% in size
Target sequence (P83916 whole entry, looked up): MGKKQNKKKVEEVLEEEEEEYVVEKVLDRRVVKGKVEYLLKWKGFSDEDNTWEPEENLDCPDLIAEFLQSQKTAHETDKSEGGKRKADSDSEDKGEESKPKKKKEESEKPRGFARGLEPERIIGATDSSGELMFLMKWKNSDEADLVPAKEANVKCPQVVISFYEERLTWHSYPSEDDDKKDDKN
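AlphaScreen: HP1-beta (50 nM) preformed 30 min with biotin-H3(1-18)K9me3 peptide (50 nM) in PBS pH 7.4, 0.01% Tween-20. Compound added for 30 min at RT, then streptavidin donor/nickel chelate acceptor beads (10 ug/mL) for 30 min.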
G9a block: G9a (human) methyltransferase inhibition | Q96KQ7 | G9a H3K9 monomethylation, AlphaScreen, 2 h | Potency, µM (top dose mostly 102 µM), without a hit: at the top dose activity, negative = inhibition, hits mostly inhibitors | 350,000 compounds, 8.8% hits | AID 504332; also: % is scaled to controls: 0 for no effect and ±100 for the full control effect; nearly all actives have a fitted effect of over 75% in size
Target sequence (Q96KQ7 913-1193 limits assumed): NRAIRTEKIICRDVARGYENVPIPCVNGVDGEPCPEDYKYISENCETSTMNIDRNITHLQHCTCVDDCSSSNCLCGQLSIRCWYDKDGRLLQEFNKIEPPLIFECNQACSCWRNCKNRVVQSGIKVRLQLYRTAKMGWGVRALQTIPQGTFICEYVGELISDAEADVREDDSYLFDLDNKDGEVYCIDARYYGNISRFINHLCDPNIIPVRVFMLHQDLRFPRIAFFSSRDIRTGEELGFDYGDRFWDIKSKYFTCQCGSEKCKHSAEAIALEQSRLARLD
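G9a (20 nM) preincubated 15 min RT with compounds, then 500 nM biotinylated H3K9 peptide and 20 uM SAM added; 2 h RT reaction. Monomethyl-H3K9 product detected by AlphaScreen with anti-H3K9me1 antibody, streptavidin donor and anti-rabbit IgG acceptor beads.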
L3MBTL1 inh: inhibitors of human L3MBTL1; Potency, µM (titrated, usually from 57.1 µM), without a hit: top-dose activity, negative = inhibition, actives largely listed as inhibitors; AlphaScreen L3MBTL1–H3K9me1 peptide binding; 230,000 compounds, 0.66% hits; also: % is scaled to controls: 0 for no effect and ±100 for the full control effect; nearly all actives have a fitted effect of over 60% in size
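L3MBTL1 50 nM + b-AHA-H3(1-15)K9me1 75 nM, 30 min RT; compound added, 30 min RT; streptavidin donor/Ni-chelate acceptor beads 10 ug/mL each final, 30 min RT dark; AlphaScreen read.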
An asterisk follows results filed as active; ? = inconclusive; / = no result shown; [ ] = dose if it differs, or a comment. Sampled rows, rich in hits. Any-hit rate of the full collection: about 12%. Calls follow the shape of the dose curve; as a rule, active = well fitted curve in the direction sought with a large enough effect; inconclusive = small, poorly fitted or top-dose-only effect, or another doubt; inactive = no such curve, though single readings can be large; an effect the other way counts as inactive or inconclusive. Potency is read from the fitted curve at half-maximal effect.

SMILES	JMJD2A Tudor inh	Sfp PPTase inh	BAZ2B inh	HP1b binding inh	G9a block	L3MBTL1 inh
C=CCOC(=O)C1=C(C)Nc2[nH]c(=O)[nH]c(=O)c2C1c1cccc(OC)c1 (stereo not given)	/	-2%	-2%	/	-11%[59 µM]	-18%
O=c1c(C(c2ccccc2)c2c(O)nc3n(c2=O)CCS3)c(O)nc2n1CCS2	5%	-3%	-5%	28%	40µM*	2%
O=C1Cc2ccccc2Sc2cc(OCCCN3CCCCC3)ccc21	-25%	-4%	-9%	5%	?	?
COc1cc2ccccc2cc1C(=O)N1CCN(c2nc3c(C)cc(C)cc3s2)CC1	-20%	/	-30%	15%	-25%[59 µM]	/
Cc1ccc(C(=O)Nc2nc3ccccc3c(=O)s2)cc1	89µM*	56µM*	?	17%	8.9µM*	10%
CCc1ccc(CN(Cc2ccco2)c2cnc(S(C)(=O)=O)nc2C(=O)Nc2cccc(C)c2)cc1	-18%	/	-31%	27%	-9%[59 µM]	/
Cc1ccc(OCC(=O)NNC(=S)NC(=O)c2cccs2)c(C)c1	-23%	16%	1%	43%	/	/
CCOc1cc(/C=N\NC(=O)OC(C)(C)C)ccc1OC(=O)c1ccco1	20µM*	-4%	/	-20%	-13%	/
CCC(C)NCCCOc1ccc(Cl)cc1C(C)(C)C (stereo not given)	3.2µM*	-46%	50µM*	?	13µM*	0%
C=CCn1c(C)nnc1SCC(=O)Nc1oc(C)c2c(C)n[nH]c(=O)c12	-3%	/	25%	37%	32µM*	4%
COCCn1c(C)cc(C(=O)CSc2n[nH]c(N)n2)c1C	-16%	25µM*	-31%	10%	?	14%[11.4 µM]
C#CCOCCOCCOCCNc1nc(N2CCN(C(=O)Cn3cc(CCCCN)nn3)CC2)nc(N2CCN(C(=O)Cn3cc(CC(C)O)nn3)CC2)n1 (stereo not given)	-11%	-9%	?	85%	50µM*	1%
Brc1cc2c(cc1CN1CCc3ccccc3C1)OCO2	27%	-12%	32%	80%	-8%[2.33 µM]	/
Cc1ccccc1OCC(=O)Nc1ccc(N2CCOCC2)cc1N1CCOCC1	-30%	/	-38%	3%	10µM*	-5%
CN(C)C(=O)CNc1n[nH]c(=S)[nH]c1=O	-36%	20µM*	-19%	41%	-2%	0%
O=C(c1ccco1)N1CCN(C(=O)c2ccc(COc3ccc4c(c3)CCC4)o2)CC1	?	-12%	50µM*	10%	1%[0.0925 µM]	-11%
CC[C@H](C)[C@H](NC(=O)[C@H](CC(=O)O)NC(=O)[C@H](CC(C)C)NC(=O)[C@H](NC(C)=O)C(c1ccccc1)c1ccccc1)C(=O)N[C@H](C(=O)N[C@@H](Cc1c[nH]c2ccccc12)C(=O)O)[C@@H](C)CC	/	4%	/	/	/	/
O=C(COC(=O)c1ccc(Cl)nc1)Nc1nnc(-c2ccccc2)o1	79µM*	/	50µM*	16%	-7%	-5%
COCCN(C(=O)CSc1nn(-c2ccc(F)cc2)c(=S)s1)c1c(N)n(CC(C)C)c(=O)[nH]c1=O	-12%	/	9%	21%	8.9µM*	-4%
Cn1c(-c2ccc(N)cc2)nc2ccccc21	-14%	7%	5%	29%	1%	-4%
CCN1CCN(c2ccc(S(=O)(=O)N3CCCCC3)cc2NC(=O)/C=C/c2cc(OC)ccc2OC)CC1	-24%	-18%	?	3%	?	/
Cc1ccc(C(=O)Nc2ccccc2C(=O)NCc2ccco2)cc1S(=O)(=O)N1CCCCC1	?	5%	-21%	8%	16µM*	-1%
COC(=O)C1=COC(C)C2CN3CCc4c([nH]c5cc(OC)c(OC)cc45)C3CC12 (stereo not given)	25µM*	3%	50µM*	?	-32%[12.7 µM]	/
CCc1nn2c(=O)cc(COC(=O)c3ccccc3NC(=O)C3CCCCC3)nc2s1	-9%	/	-2%	9%	7%[59 µM]	/
COc1ccc(-c2ccc(CCC(=O)O)n2-c2ccccc2O)cc1	?	79µM*	?	16%	?	-22%
SMILES	JMJD2A Tudor inh	Sfp PPTase inh	BAZ2B inh	HP1b binding inh	G9a block	L3MBTL1 inh
O=C(COC(=O)c1ccco1)NCc1ccc2c(c1)OCO2	10%	14%	8%	28%	3%	/
Cc1c(CC(=O)NCCc2ccccc2)c(=O)oc2c(C)c3occ(C(C)(C)C)c3cc12	-14%	/	0%	43%	4%[59 µM]	/
O=C(NC(=S)Nc1ncc(Br)cc1Br)c1cncc(Br)c1	50µM*	-20%	-2%	21%	2%[59 µM]	/
COc1cccc(CNC2CCCc3ccccc32)c1OC (stereo not given)	79µM*	-7%	?	?	40µM*	/
Nc1[nH]ncc1N=Nc1ccc(Cl)cc1	-34%	1%	?	-3%	-15%	/
CCOC(=O)c1c(N)sc(C(N)=O)c1C	5%	?	-5%	?	?	-6%
OC(COc1ccccc1Br)CN1CCNCC1 (stereo not given)	-13%	-7%	2%	25%	?	10%
C/C=C/Cn1c(SCCCc2ccccc2)nc2c1c(=O)[nH]c(=O)n2C	-25%	-25%	-6%	-10%	45µM*	5%
Cc1ccc(-c2ccc(CCC(=O)O)n2-c2cccc(C(=O)O)c2)cc1	-26%	-20%	-12%	10%	45µM*	/
O=C(NCc1ccco1)c1cc(-c2cccs2)nc2ccccc12	-30%	-18%	-7%	39%	9%[59 µM]	-1%
COC(=O)C1=C(C)N(C)C(=O)NC1c1ccc(O)c(OC)c1 (stereo not given)	-25%	-4%	-5%	20%	-10%[59 µM]	?
CC(C)NC(=O)c1cnc2sc(N3CCCCCC3)nn2c1=O	-2%	/	-11%	1%	10%[59 µM]	/
Cc1cc(=O)n2[nH]c(CCC(=O)O)nc2n1	-11%	-21%	-3%	1%	-36%	0%
COc1ccc(C(C)=O)cc1CS(=O)(=O)CC(=O)O	-2%	6%	-18%	22%	45µM*	4%
O=c1c(Cl)c(O)c2cccc3c4ccccc4n1c23	-26%	14µM*	-27%	6%	45µM*	0%
O=C1/C(=C\c2ccc(O)cc2)SC(=S)N1Cc1ccccc1	?	-10%	50µM*	?	/	-5%
COc1cccc(C2c3c(oc4ccc(F)cc4c3=O)C(=O)N2CCN2CCOCC2)c1OC (stereo not given)	-25%	13%	4%	4%	-18%[59 µM]	3%

Compound activity as filed in PubChem.
